# Measured values as given in PubChem BioAssay (NCI).
# This is part of a sample that, as a whole, favours compounds with a hit. Of some 83,000 tested, about 20% had one in any assay.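 Values shown are percent growth following 48 h exposure of cells in 96-well plates to a single concentration of compound; below 10 was considered active.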 The source made the active and inactive calls.
# System: NCI-H322M lung
# Test: NCI-60 one-dose screen, 48 h (100 = growth as untreated, 0 = no growth, -100 = all killed)
# Details: 10 µM unless noted
row,SMILES,growth
1,Clc1nc(N2CCC[N+]3(CC2)CC[N+]2(CCCNCC2)CC3)nc(N2CCC[N+]3(CC2)CC[N+]2(CCCNCC2)CC3)n1 (stereo not given),99.7% (inactive)
2,O=C(Nc1ccccc1CNc1nc(Nc2ccc(OCCN3CCCC3)cc2)ncc1Cl)NC1CCCCC1,109% (inactive)
3,Cc1nc2c(c(-c3ccccc3)n1)Cc1c(ccc3ccccc13)O2,148% (inactive)
4,COC(CCP(=O)(c1ccccc1)c1ccccc1)(C(=O)c1ccccc1)c1ccccc1 (stereo not given),72.8% (inactive)
5,Nc1ncc(-c2ccc3ncnc(N4CCc5cc(F)c(Cl)cc54)c3c2)cc1C=O,2.51% (active)
6,CC(C)(C)n1cc(-c2ccnc(NCCNS(=O)(=O)c3ccc(C(F)(F)F)cc3)c2)c(-c2ccccc2)n1,99.5% (inactive)
7,Clc1ccc(C2=Nn3c(nnc3-c3cc(Cl)cc(Cl)c3Cl)SC2)cc1,71.4% (inactive)
8,O=C(NC1CCCCCC1)c1ccc2c(=O)n3c(nc2c1)CCCCC3,90.7% (inactive)
9,C=C1C(=O)O[C@H]2[C@H]1CC/C(CNC(=O)/C=C/c1cc(OC)c(OC)c(OC)c1)=C\CC[C@@]1(C)O[C@@H]21,60% (inactive)
10,Cc1c(CC(=O)Nc2ccccc2)nnn1-c1ccccc1,105% (inactive)
11,CCn1c2ccccc2c2cc(C(O)c3cccc4ncccc34)ccc21 (stereo not given),34.8% (inactive)
12,CSc1nc(CC(C)C)c(C#N)c(=O)n1C,84.7% (inactive)
13,Oc1c(Cl)cc(Cl)c2ccc(CN3CCNCC3)nc12,58.1% (inactive)
14,CO[C@H]1CC(c2ccc[nH]2)=N[C@]12O[C@@H](C)C[C@@H]1CCCCCCCc3ccc([nH]3)[C@H]12,37.8% (inactive)
15,Nc1c(C(=O)c2ccc(Cl)cc2)sc(Nc2ccccc2)c1-c1nc2ccccc2s1,30.5% (inactive)
16,Cn1nc(-c2ccc(Cl)cc2)nc2c(=O)n(C)c(=O)nc1-2,-68.5% (active)
17,Cc1ccc(C2=Nc3c(N)nc(N)nc3NC(c3cccc(Nc4ccnc5cc(C(F)(F)F)ccc45)c3)C2)cc1 (stereo not given),54.8% (inactive)
18,COC(=O)[C@H](C)NC(=O)c1ccc(NC(=O)c2[nH]c(C)c(Cl)c2Cl)c(OCCN)c1,101% (inactive)
19,CC(C)=CC(=O)C1C(=O)c2ccccc2C1=O,92.1% (inactive)
20,C=CCn1c(SCC(=O)Nc2ccc(C(=O)/C=C/c3ccc(Cl)cc3)cc2)nnc1-c1ccc(Cl)c(Cl)c1,83.4% (inactive)

row,SMILES,growth
1,CC(C)n1cc(C2=C(c3cccc4ccccc34)C(=O)NC2=O)c2cc(Br)ccc21,87.5% (inactive)
2,CC1(C)C2=C(C(=O)N1Cc1ccccc1)C(c1ccco1)N(C(=O)C1CCC1)CCN2 (stereo not given),107% (inactive)
3,COc1cc(OC)cc(C(=O)Nc2cnc(Nc3ccc(N4CCOCC4)nc3)nc2Oc2ccc(C(F)(F)F)cc2)c1,77.4% (inactive)
4,C=C(c1ccc(C(=O)O)c(F)c1)c1cc2c(cc1C)C(C)(C)C=CC2(C)C,90.7% (inactive)
5,O=C1c2c(c3c4cc(F)ccc4oc3c3[nH]c4ccccc4c23)C(=O)N1O,57.7% (inactive)
6,CCCN1C(=O)N(CCC)C2C1NC(=S)N2/N=C/C=C/c1ccccc1OC (stereo not given),44.6% (inactive)
7,O=C(Nc1ccccc1)Nc1ccccc1CNc1nc(Nc2ccc(OCCN3CCCC3)cc2)ncc1Cl,91.1% (inactive)
8,O=C1NC(=O)C(=Cc2cc(-c3ccc(Cl)cc3)n(-c3ccccc3)n2)C(=O)N1,94% (inactive)
9,COc1ccc(-c2nc3cc(C(=O)NC4CCCCC4)ccc3n2C2CCCCC2)cc1,85.8% (inactive)
10,O=c1ccc2c(ccc3ncccc32)o1,101% (inactive)
11,CC/C(=C(/c1ccc(Cl)cc1)c1ccc(OCCN(CC)CC)cc1)c1ccc(OC)cc1,66.9% (inactive)
12,COc1ccc(N2C(=O)/C(=C/C(Cl)=C/c3ccc([N+](=O)[O-])cc3)SC2=S)cc1,31.2% (inactive)
13,CCOC(=O)CC1CSC(N/N=C(/C)c2cccc(C(F)(F)F)c2)=N1 (stereo not given),89.6% (inactive)
14,CSc1nc(N)c2c(n1)NC(c1ccccc1)C1CCc3ccccc3C1=N2 (stereo not given),112% (inactive)
15,COc1cc2cc(Oc3ccc(NC(=O)Nc4ccc(F)c(C(F)(F)F)c4)cc3)c(C)nc2cc1OCCN1CCCCC1,69.5% (inactive)
16,O=C(Nc1ncc(Cc2ccccc2)s1)c1cc(-c2ccccc2)nc2ccccc12,99.1% (inactive)
17,CN1CCN(Cc2ccc(NC(=O)c3cncc(C#Cc4cnc(N)c5ncccc45)c3)cc2Cl)CC1,116% (inactive)
18,COc1c(O[C@@H]2OC(CO)[C@H](O)[C@H](O)C2O)cc2oc3cc(O)c(CC=C(C)C)c(O)c3c(=O)c2c1CC=C(C)C (stereo not given in full),103% (inactive)
19,COc1cccc(-c2cc(-c3ccc(Nc4nc(Nc5ccc(Cl)cc5)nc(Nc5ccc(Cl)cc5)n4)cc3)nc(N)c2C#N)c1,99.9% (inactive)
20,O=C(NCCN1CCOCC1)c1cncnc1Nc1ccc2c(ccn2Cc2ccccn2)c1,105% (inactive)
